Bioassay records from PubChem BioAssay.
Rows were chosen to be rich in hits. Some 27% of all compounds tested hit in one or more screens of this group.
CYP2C19 activ: human CYP2C19 activators, primary screen, biochemical, luminescence; Cytochrome P450 2C19 (Homo sapiens), P33261; recombinant CYP2C19, luciferin-H EGE luminescence; hits give high values; 0 = fully inhibited enzyme, 1 = untreated enzyme; activation factor at 5 µM; 96,000 tested, under 10 active;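 active = activation factor of at least 2 at 5 µM in the primary screen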;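 also: 0 = wells with 2.5 mM tranylcypromine and 1 = vehicle-only wells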
Target sequence (P33261 whole entry, looked up): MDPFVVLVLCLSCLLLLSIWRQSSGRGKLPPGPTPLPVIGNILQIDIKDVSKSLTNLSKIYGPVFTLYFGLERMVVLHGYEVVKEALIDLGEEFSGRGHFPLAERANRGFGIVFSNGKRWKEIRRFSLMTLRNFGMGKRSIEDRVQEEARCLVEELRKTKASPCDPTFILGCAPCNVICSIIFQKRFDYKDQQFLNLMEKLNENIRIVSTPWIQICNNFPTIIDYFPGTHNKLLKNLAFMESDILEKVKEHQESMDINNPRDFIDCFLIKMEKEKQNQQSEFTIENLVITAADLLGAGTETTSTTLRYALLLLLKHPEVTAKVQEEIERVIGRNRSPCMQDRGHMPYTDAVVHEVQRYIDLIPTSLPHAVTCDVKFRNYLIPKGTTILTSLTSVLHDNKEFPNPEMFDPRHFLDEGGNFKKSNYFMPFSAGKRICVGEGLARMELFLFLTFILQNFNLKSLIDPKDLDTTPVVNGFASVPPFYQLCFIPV
CYP2C19 inh: blockers of cytochrome P450 2C19 activity – biochemical, luminescence, ADME assay, primary screen; inhibition, % at 5 µM; CYP2C19 Supersomes, luciferin-H EGE luminescence, 30 min; P33261; 21% of 96,000 active;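 active = CYP2C19 inhibition above a set limit at 5 µM in the primary screen, cut at about 50% in these data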;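 also: plate controls were negative control wells for no effect and 2.5 mM tranylcypromine positive control for full effect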
Cav32 inh: Cav3.2 calcium influx blockers – cell-based, Fluo-4 calcium fluorescence, FDSS, MLSMR library, primary screen. 4% of 100,000 active. B-score at 10 µM. Cav3.2-expressing cells; hits give low values;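 active = single-dose well whose peak fluorescence ratio is a statistical outlier from its plate by either plate-standardised score or position-corrected B-score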
CYP2C9 activ: human CYP2C9 activators, primary screen, biochemical, luminescence; AID 1024, 2008; 1.4% of 96,000 active; recombinant CYP2C9, luciferin-H conversion; hits give high values; factor 1 = untreated enzyme, 0 = blocked; activation factor at 5 µM; Cytochrome P450 2C9 (Homo sapiens), P11712;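 active = activation factor of 2 or more for CYP2C9 at a 5 µM dose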;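 also: 0 = sulfaphenazole-blocked wells and 1 = vehicle-only wells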
CYP2C9 inh: blockers of cytochrome P450 2C9 activity – biochemical, luminescence, ADME assay, primary screen | CYP2C9 Supersomes, luciferin-H conversion | inhibition, % at 5 µM | 20% of 96,000 active;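 active = blocking of liver enzyme CYP2C9 beyond about 50% at 5 µM, limit read from the data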
* = called active by the depositor; nt = no result given.

SMILES	CYP2C19 activ	CYP2C19 inh	Cav32 inh	CYP2C9 activ	CYP2C9 inh
CCOc1ccccc1NC(=O)C1CCCN(S(=O)(=O)c2cccc3cccnc23)C1 (stereo not given)	0.8	16.7	1.01	1.1	-11.5
CCOC(=O)c1[nH]c2ccccc2c1CCCN1C(=O)c2ccccc2C1=O	0.2	78.7*	-1.05	0.1	85.9*
NC(=O)C1=C[C@H](c2ccc(Br)cc2)C[C@H](OCc2ccc(CO)cc2)O1	nt	nt	-0.247	nt	nt
CCCCn1c(SCC(=O)Nc2cc(C)on2)nnc1-c1ccco1	0.8	16.6	-0.0162	1	4.1
CC1=NNC(=O)C1C(c1ccccc1)C(C#N)C#N (stereo not given)	0.7	25.3	-0.489	0.8	23.8
O=C(Nc1ccccc1)N1CCN2C(=O)c3ccccc3C12c1ccccc1 (stereo not given)	0.1	92.6*	-6.87*	0	95.7*
O=c1ccc(NS(=O)(=O)c2ccc(Cl)cc2)cn1Cc1ccc(Cl)c(Cl)c1	0	97.2*	-4.43*	0.1	89.9*
CC1CN(Cc2ccc(Cl)cc2Cl)CC(C)O1 (stereo not given)	0.5	53.5*	0.0658	0.9	14.6
C=CCn1c(=O)/c(=C/c2cc(OC)c(OC)c(OC)c2)s/c1=C(/C#N)c1nc2ccccc2n1C	0.9	9.6	-3.63	1	3.4
Cn1c(CO)cnc1SCc1ccc(Cl)cc1	0.2	83.6*	0.00418	0.8	17.4
O=CN/C=C/c1cc(O)ccc1O	nt	nt	0.662	nt	nt
O=C1C2C3C=CC(C3)C2C(=O)N1CCN1CCN(S(=O)(=O)c2ccc3ccccc3c2)CC1 (stereo not given)	0.7	33.7	-0.0437	1.7	-70.5
CC(C)Cn1c(N)c(C(=O)COC(=O)c2ccc3c(c2)OCCO3)c(=O)n(C)c1=O	0.4	59.5*	-1.4	0.3	66.8*
COc1ccccc1NC(=O)CSc1ncn(-c2ccccc2)n1	0.2	75.9*	-0.627	0.8	19.1
O=c1c2ccccc2ncn1-c1ccc2c(c1)OCCO2	0.8	19.2	0.351	0.9	12.1
O=C1CC(=Nc2ccccc2)NN1c1ccccc1	0.6	35.7	1.15	0.2	84.3*
Cc1ccnc(SCC(=O)N2CCN(c3ccccc3)CC2)n1	nt	nt	0.94	nt	nt
Cc1ccc2[nH]c(=O)c(CN(CCN3CCOCC3)C(=O)Nc3ccccc3F)cc2c1	nt	nt	0.638	nt	nt
O=C(Nc1ccc(Cl)c(Cl)c1)OCc1cncs1	0	99.4*	-3.27	0	96.7*
CCCCNCc1cc(Br)c(OCc2cccs2)c(OC)c1	0.4	64.6*	-2.62	1.1	-5.3
COc1ccc(N(CC(=O)NCC2CCCO2)C(=O)CCC(=O)Nc2nccs2)cc1 (stereo not given)	nt	nt	-0.165	nt	nt
CCOc1ccc(C2c3cc(OC)c(OC)cc3CC(=O)N2c2ccc(OC)cc2)cc1 (stereo not given)	0.7	26.9	-3.14	0.6	35.4
COc1ccc(/C=N/NC(=O)C2c3ccccc3Oc3ccccc32)c(OC)c1	0.9	8.7	nt	1	4.5
CC1CC(N(C(=O)c2ccco2)c2ccccc2)c2ccccc2N1C(=O)c1ccco1 (stereo not given)	0.1	91.1*	-5.33*	0.1	87.8*
Cc1cc(C)c(OCC(=O)Nc2ccccc2N2CCOCC2)c(C)c1	0.7	31.2	-0.937	0.9	9.3
SMILES	CYP2C19 activ	CYP2C19 inh	Cav32 inh	CYP2C9 activ	CYP2C9 inh
CCOC(=O)C1CCN(c2nc3ccccc3nc2C(C#N)C(=O)OC(C)C)CC1 (stereo not given)	0.1	91.6*	-2.29	0.8	17.4
O=C(CN1C(=O)c2ccccc2S1(=O)=O)c1ccccc1	0.8	19.0	0.0787	0.8	23.2
CCCN1C(=O)/C(=C/c2ccco2)SC1=Nc1ccc(OC)cc1	0.9	10.0	0.0782	0.7	27.8
Cc1ccc(-c2csc(/C(C#N)=C(\O)CN3CCN(C(=O)c4ccco4)CC3)n2)cc1	1	0.7	-0.0763	0.5	47.7
COc1ccccc1C(=O)NC(C)c1ccccc1 (stereo not given)	0.4	55.6*	-0.0755	2.4*	-140.1
O=C(NCc1ccco1)c1cc2c(s1)CCCCC2	0.9	8.9	-1.7	1	-2.2
Cc1ccc2nc(SCC(=O)NCc3ccco3)[nH]c2c1	0.8	17.0	nt	0.6	40.8
Cc1sc2ncnc(NCCCn3ccnc3)c2c1C	0.1	92.3*	0.153	0.1	89.7*
Cc1ccc(C(=O)Nn2cnc3scc(-c4cccs4)c3c2=O)c(O)c1	1.1	-10.5	-3.46*	0.6	36.1
CCOc1ccc(CCNC(=O)C2CCC(=O)N2C2CCCCC2)cc1OCC (stereo not given)	0.4	64.1*	1.35	0.8	19.6
Cc1cc(C)cc(N(CC(=O)NCc2cccnc2)S(C)(=O)=O)c1	0.4	63.6*	-0.356	0.9	10.2
CCOc1cc(S(=O)(=O)N2CCCC2)ccc1Cl	0.5	50.7*	-1.11	1.4	-42.7
O=c1oc2ccccc2n1Cc1ccccc1Cl	nt	nt	-0.347	nt	nt
COC(=O)Nc1ccc(S(=O)(=O)N2CCC(Cc3ccccc3)CC2)cc1	0.5	49.8	-2.7	0.6	39.7
O=C(NCc1nc2ccccc2[nH]1)C1=C[C@H](c2coc3ccccc3c2=O)C[C@H](OCCCCO)O1	nt	nt	-0.0136	nt	nt
COc1ccc(CCNC(=O)CC2COc3ccccc3O2)cc1OC (stereo not given)	0	96.6*	-0.143	0	97.1*
Cn1c(=O)c2c(n(Cc3ccccc3)c1=O)NC(=O)C2CC(=O)O (stereo not given)	1.1	-7.9	1.13	0.7	25.3
CCOC(=O)c1ccc(N2C(=O)CC(N3CCC(C(N)=O)(N4CCCCC4)CC3)C2=O)cc1 (stereo not given)	nt	nt	0.7	nt	nt
C#CCOCCOCCOCCNc1nc(N2CCN(C(=O)C([C@@H](C)CC)n3cc(C(N)Cc4ccc(O)cc4)nn3)CC2)nc(N2CCN(C(=O)[C@H](CCC(=O)O)n3cc(C(N)[C@H](C)CC)nn3)CC2)n1 (stereo not given in full)	nt	nt	1.18	nt	nt
CCC1SC2=NC(C)=C(C(=O)OC)C(c3ccc(C(=O)OC)cc3)N2C1=O (stereo not given)	0.1	92.8*	0.117	0.5	49.3
N#C/C(C(N)=O)=c1/ccc2c(c1)N1C3=C(CCCC3)CC3CCCCC31N=2 (stereo not given)	0.5	54.4*	-0.106	0.1	89.4*
Cc1ccccc1NC(=O)C1CCCN1S(=O)(=O)c1cccc2cccnc12 (stereo not given)	0.3	67.0*	0.0295	0	95.5*
